MenB inh: inhibitors of Mycobacterium tuberculosis MenB enzyme; P9WNP5; MenB enzyme assay, absorbance read-out; inhibition, % (concentration not given with the values); 100,000 compounds, 0.43% hits; in the data active = inhibition above about 21%, passing the limit was not always enough
AID504770: E. coli YBA685 growth inhibition, screen for V. cholerae RctB inhibitors; 130,000 compounds, 0.27% hits; E. coli YBA685 rctB-dependent plasmid, OD600 growth, 3 h; hits give low values; AID 504770; z-score (concentration not given with the values); in the data active = z-score below about -2, passing the limit was not always enough
MbtI inh: blocks the Mycobacterium tuberculosis siderophore enzyme MbtI. inhibition, % (test concentration not listed). purified MbtI enzyme, fluorescence intensity read-out. 100,000 compounds, 0.89% hits; in the data active = inhibition mostly above about 56%, no sharp cut-off; inactive = mostly below about 77%
PV pol inh: inhibitors of poliovirus RNA polymerase binding and polymerization | P03300 | poliovirus polymerase elongation, fluorescence polarization; hits give low values | % elongation, % (compound at 16.7 µg/mL) | 150,000 compounds, 0.66% hits | AID 588519; in the data active = % elongation below about 90%
Target sequence (P03300 1749-2209 limits assumed): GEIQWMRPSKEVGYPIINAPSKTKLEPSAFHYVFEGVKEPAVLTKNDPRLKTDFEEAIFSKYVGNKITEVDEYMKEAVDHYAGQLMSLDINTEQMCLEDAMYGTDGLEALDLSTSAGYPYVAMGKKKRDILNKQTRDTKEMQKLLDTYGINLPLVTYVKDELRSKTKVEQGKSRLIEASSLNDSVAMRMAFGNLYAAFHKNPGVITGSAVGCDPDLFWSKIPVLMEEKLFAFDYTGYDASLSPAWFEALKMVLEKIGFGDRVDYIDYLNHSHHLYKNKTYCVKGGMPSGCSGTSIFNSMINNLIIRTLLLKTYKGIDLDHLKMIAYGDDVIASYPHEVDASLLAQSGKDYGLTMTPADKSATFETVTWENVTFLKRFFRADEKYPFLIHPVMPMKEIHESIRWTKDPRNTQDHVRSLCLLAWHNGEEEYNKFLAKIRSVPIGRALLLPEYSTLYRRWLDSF
Starred values were filed as active, the others as inactive; ! = not active in a repeat. Hits are enriched below; roughly 1.4% of the tested compounds scored in any of these assays.

COc1cccc2c(CCN)c[nH]c12 was read as MenB inh 6, AID504770 0.35 and PV pol inh 89*.
Screening CCC(C)NS(=O)(=O)c1ccc(S(=O)(=O)N(Cc2ccc(C)o2)C2CCCC2)cc1 (stereo not drawn) returned MenB inh 33*, AID504770 0.9, MbtI inh -2 and PV pol inh 102.
For C=CCc1cccc2cc(C(N)=S)c(=N)oc12 the results were MenB inh -45, AID504770 0.55 and PV pol inh 102.
For Cc1nc2cc3ccccc3cc2c(=O)n1CCCNC1CCCCC1 the results were MenB inh -10, AID504770 1.4 and PV pol inh 90*.
`Cc1ccc(CNC(=O)CN2NS(=O)(=O)c3ccccc3C2=O)cc1` gave MenB inh -8, AID504770 -0.1, MbtI inh 91* and PV pol inh 100.
Screening CCCc1cc2ccccc2o1 returned MenB inh 32*, AID504770 2.1, MbtI inh 1 and PV pol inh 100.
Screening CCc1ccc(Nc2ncnc3sc4c(c23)CCCC4)cc1 returned PV pol inh 103.
`N#CC1=C2SCN(C3CCCCC3)CN2C(=O)CC1c1ccc(F)cc1` (stereo not drawn) gave PV pol inh 84*.
Screening CCc1ccc(C(=O)NCc2ccc3c(c2)OCO3)cc1 returned MenB inh 1, AID504770 0.05, MbtI inh -14 and PV pol inh 103.
`N#Cc1cc(Cl)ccc1Nc1ncnc(N)n1` gave AID504770 -2.4*.
For CCC1C[N+]2(C)CCc3cc(OC)c(OC)cc3C2CC1=O (stereo not drawn) the results were MenB inh -7, AID504770 -0.5 and PV pol inh 106.
For Cc1cccc(N2CCN(C(=O)Nc3cn(CC(C)C)c(=O)c4ccccc34)CC2)c1C the results were PV pol inh 98.
Screening CC1=C/C(=N\S(=O)(=O)c2ccccc2)C=CC1=O returned MenB inh -27, AID504770 -0.9, MbtI inh 101* and PV pol inh 103.
`Nc1ccc(C(=O)O)c(O)c1` gave MenB inh 8, AID504770 -0.05, MbtI inh -50 and PV pol inh 99.
CCOC(=O)c1oc2ccccc2c1NC(=O)CSc1nnc(SCC)s1 was read as MenB inh -8, AID504770 0.15, MbtI inh -4 and PV pol inh 96.
`O=C(O)c1nc(-c2ccccc2)cc(-c2ccccc2)n1` gave MenB inh 35*, AID504770 0.65, MbtI inh 15 and PV pol inh 100.
CC(c1ccccc1)n1c(=S)[nH]c2ccccc21 (stereo not drawn) was read as MenB inh -13, AID504770 -0.15, MbtI inh 89* and PV pol inh 103.
`CCc1ccccc1NC(=O)CN1CCN(Cc2ccccc2C)S1(=O)=O` gave MenB inh -15, AID504770 -3.5*, MbtI inh 3 and PV pol inh 102.
`c1cc2c(cc1CN1CCNCC1)OCCO2` gave MenB inh -22, AID504770 -0.05, MbtI inh -3 and PV pol inh 103.
Screening O=C(Cn1cc(SCc2ccc(C(F)(F)F)cc2)c2ccccc21)N1CCCCCC1 returned PV pol inh 115.
For COc1ccc(C(=O)CSC#N)cc1OC the results were MenB inh 32*, AID504770 -0.6 and PV pol inh 97.
COc1ccc(OC)c(C(=O)CSC#N)c1 was read as MenB inh -5, AID504770 1.9, MbtI inh -45 and PV pol inh 103.
Screening COc1cccc(C2NS(=O)(=O)N=C3CCCCCN32)c1OC(F)F (stereo not drawn) returned MenB inh -13, AID504770 -0.2, MbtI inh 3 and PV pol inh 103.
`COC(=O)C(Cc1c[nH]c2ccccc12)NC(=O)c1ccc(OC)cc1` (stereo not drawn) gave MenB inh 12, AID504770 0.65, MbtI inh 6 and PV pol inh 101.
For Cc1ccc(C(=O)CC(NCCc2c[nH]c3ccccc23)C(=O)O)cc1 (stereo not drawn) the results were MenB inh 47*, AID504770 -1.7 and PV pol inh 103.
`CCOc1ccc(C2=C(C(C)=O)Sc3nnc(C)n3N2C(C)=O)cc1` gave PV pol inh 79*.
Screening O=c1[nH]cc(NCCO)c(=O)[nH]1 returned AID504770 0.65 and MbtI inh -6.
Screening O=C(CSc1nnc(-c2ccco2)c(-c2ccco2)n1)Nc1ccc(C(=O)O)cc1 returned AID504770 0.7.
`CCOC(=O)c1c(NC(=O)COc2cccc(C(F)(F)F)c2)sc2c1CCCCC2` gave PV pol inh 90*.
For C=CCn1c(-c2ccncc2)n[nH]c1=S the results were MenB inh 8, AID504770 -0.9, MbtI inh 70* and PV pol inh 100.
Cc1[nH]nc2oc(=O)c(Cl)c(C)c12 was read as MenB inh -9, AID504770 -0.75, MbtI inh 6 and PV pol inh 102.
`CN1CCN(CC2COc3ccccc3O2)CC1` (stereo not drawn) gave MenB inh 5, AID504770 -0.85 and PV pol inh 97.
`Oc1ccccc1C1OCC(C2CC=CCC2)CO1` (stereo not drawn) gave MenB inh 36*, AID504770 1.6, MbtI inh -8 and PV pol inh 104.
`CN1C(=O)/C(=C/c2cn(CC(=O)N3CCCC3)c3ccccc23)C(=O)NC1=S` gave MenB inh -5, AID504770 -0.35, MbtI inh -8 and PV pol inh 99.
For Cc1ccc2oc(=O)n(CC(=O)c3ccc(F)cc3)c2c1 the results were AID504770 0.25.
C=CCc1cccc(C=Nc2ccc(Br)cc2)c1O was read as AID504770 -1.4.
`O=C(O)CSC1=NC2CCCCC2N1` (stereo not drawn) gave MenB inh 33*, AID504770 -0.55, MbtI inh 3 and PV pol inh 99.
Screening O=c1c(-c2ccc(I)cc2)[n+]([O-])c2ccccc2n1O returned MenB inh -114, AID504770 -0.7, MbtI inh 43 and PV pol inh 101.
Screening Cc1cccc(Cl)c1-n1sc(=O)n(CC2CC2)c1=O returned MenB inh -6, AID504770 -1.5, MbtI inh 72* and PV pol inh 96.
For O=C(COC(=O)c1nc(Cl)ccc1Cl)c1ccc2[nH]c(=O)[nH]c2c1 the results were MenB inh -8, AID504770 0.2, MbtI inh -6 and PV pol inh 38*.
OCCNc1nc(NCCO)c2cnn(-c3ccccc3)c2n1 was read as MenB inh 9, AID504770 0.5, MbtI inh 20 and PV pol inh 100.
`CCN1CCCC1CNC(=O)c1nn(C)c2c1CSc1ccccc1-2` (stereo not drawn) gave MenB inh 11, AID504770 -0.55, MbtI inh 1 and PV pol inh 100.
Screening C=C1c2cccc(O)c2C(O)=C2C(=O)[C@]3(O)C(O)=C(C(N)=O)C(=O)[C@@H](N(C)C)[C@@H]3[C@@H](O)[C@H]12 returned MenB inh 5, AID504770 -3.4*, MbtI inh -1 and PV pol inh 100.

Screening data from PubChem BioAssay.
